Results as given in article PMC7819943, “Rice protein-binding microarrays: a tool to detect cis-acting elements near promoter regions in rice”.
Whole data set: some 39,000 sequences, median “fluorescence intensity (a.u.)” near 4,300, cut for the highest 2% near 39,000. The sample as a whole holds a higher share of the highest values than the screen did.

Biological target: T1, OsSMF1 (Oryza sativa, UniProt Q6ZLB0 1-436)
T1 sequence: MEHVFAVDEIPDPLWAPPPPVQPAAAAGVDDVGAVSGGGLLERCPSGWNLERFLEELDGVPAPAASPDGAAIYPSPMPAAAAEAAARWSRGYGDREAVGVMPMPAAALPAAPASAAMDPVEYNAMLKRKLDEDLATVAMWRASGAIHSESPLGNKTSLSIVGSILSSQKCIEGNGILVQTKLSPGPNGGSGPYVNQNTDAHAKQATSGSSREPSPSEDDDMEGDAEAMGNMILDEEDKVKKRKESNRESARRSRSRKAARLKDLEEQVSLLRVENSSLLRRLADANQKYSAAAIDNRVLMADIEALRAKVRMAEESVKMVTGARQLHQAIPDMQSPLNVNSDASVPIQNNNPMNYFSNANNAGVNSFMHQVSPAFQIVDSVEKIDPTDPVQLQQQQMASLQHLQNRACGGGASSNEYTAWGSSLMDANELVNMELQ
Experiment: protein-binding microarray (RPBM); PBS, 2% BSA, 51.3 ng/ul salmon testes DNA, 50 uM zinc acetate, 200 nM TF, 25 C, 1 h; high values mean tight binding
Conditions: protein: recombinant; tags: N-terminal polyhistidine and DsRed monomer fusion (pET32a); chain copies: 2; label: CyDye5-dUTP incorporated in the synthesized complementary strand; 3' TTTTT single-stranded linker to array surface; dsDNA, one strand shown
Summary of the method: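 A custom Agilent array was converted to double-stranded form by primer extension with Cy5-dUTP and blocked with 2% BSA. Protein at 200 nM in PBS with 2% BSA, salmon testes DNA and 50 µM zinc acetate was applied for 1 h at 25 °C, followed by washing. The proteins were polyhistidine–DsRed N-terminal fusions of transcription factors, expressed in E. coli BL21-CodonPlus and Ni–NTA-purified. The binding signal is per-feature fluorescence intensity (arbitrary units) from an Axon 4000B scanner.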

Going from “GTGGGCCATCTGACAGTGCATACAGGAACTTTCCCCTTCTCGGAGTCACCTAGTGCAG” to “ATTATAGGTCCAGCTAAGTTGGCCCTGGTATATATATTGGCGGAGTCACCTAGTGCAG”, the binding signal falls from 4930 fluorescence intensity (a.u.) to 3980 fluorescence intensity (a.u.).

Compared with “TTGGAGGGGAAGCTATCGTGTATCCACTGCGGAGCACGGCCGGAGTCACCTAGTGCAG”, “CGTGGTGGACGGCCTCGACGAGGCGATCTGCCCGGTGGCGCGGAGTCACCTAGTGCAG” is lower in binding signal: 3650 fluorescence intensity (a.u.) for the first, 3240 fluorescence intensity (a.u.) for the second.

Going from “CCGGGCTACCATCGCGGCGACGAAACGTGCATCATCATCCCGGAGTCACCTAGTGCAG” to “AACGACGGCGAATTCTACCTCCCCGGGTATCTGGACCTCGCGGAGTCACCTAGTGCAG”, the binding signal rises from 3850 fluorescence intensity (a.u.) to 42900 fluorescence intensity (a.u.).

Going from “CGTGGCACTTAGCGATGAGTGCTGTCGTCAGTAGCAATCCCGGAGTCACCTAGTGCAG” to “GCAGGCGTCGGTTTCGCGGCTGGCAGCGGCGGCTCGCTCACGGAGTCACCTAGTGCAG”, the binding signal falls from 4620 fluorescence intensity (a.u.) to 3200 fluorescence intensity (a.u.).

Going from “GGCTAGCGTACAGGTTAAAACGTGTCGGAATCGTCAGCGCCGGAGTCACCTAGTGCAG” to “GTACAGCAGGAATCGCTGCTGGCGTCGCTTCGTCGGTTGTCGGAGTCACCTAGTGCAG”, the binding signal rises from 4110 fluorescence intensity (a.u.) to 65100 fluorescence intensity (a.u.).

Going from “GTGTTTTGACGCATGCATGCCGTTGGTCATCAGTTAATCACGGAGTCACCTAGTGCAG” to “TTCCCAAAAGGAGGCCCAATGAGAACTTGTATAGTCCTATCGGAGTCACCTAGTGCAG”, the binding signal rises from 3480 fluorescence intensity (a.u.) to 19500 fluorescence intensity (a.u.).

Compared with “GAAATCTAATTTTATCCACGAGACTATAGTGAGCCTACTCCGGAGTCACCTAGTGCAG”, “ATGTTTTCTAGACTAATATACTATTAATCTATCTTTTATCCGGAGTCACCTAGTGCAG” is lower in binding signal: 39700 fluorescence intensity (a.u.) for the first, 36400 fluorescence intensity (a.u.) for the second.

First: ATGTGACTACCACCTCTAAATTTATCTATTTTATTCACTCCGGAGTCACCTAGTGCAG
Second: GGGATGTCACACCGTCGAAGGCGTCCAGCTGTCAACATATCGGAGTCACCTAGTGCAG
The binding signal of the first is higher: 18600 fluorescence intensity (a.u.) for the first, 4720 fluorescence intensity (a.u.) for the second.

Compared with “CCGTTAGCCTCCAACGATCCAAACCGCCTCGTCATAAATACGGAGTCACCTAGTGCAG”, “TGCTGCTCTTGACACCACGTCGTTGCTGCCCTGCTTCCACCGGAGTCACCTAGTGCAG” is higher in binding signal: 3460 fluorescence intensity (a.u.) for the first, 3810 fluorescence intensity (a.u.) for the second.

Compared with “TGACTCAGTATCGATCTGACGTGGCGCTTACGTGGCAATTCGGAGTCACCTAGTGCAG”, “AGTGCCTATGTGGCGTTGACGTGGCGCTTACGTGGCAATTCGGAGTCACCTAGTGCAG” is lower in binding signal: 48000 fluorescence intensity (a.u.) for the first, 27500 fluorescence intensity (a.u.) for the second.

Going from “GTGGCATTGACGTGGCGCTTACGTGTCAATTCTACTCCGGCGGAGTCACCTAGTGCAG” to “TGGCATTGACGTGGCGCTTACGTGGCATTATATCTTGAAACGGAGTCACCTAGTGCAG”, the binding signal falls from 44200 fluorescence intensity (a.u.) to 33400 fluorescence intensity (a.u.).

Going from “TCTGATATGGCATTGACGTGACACTTACGTGGCAATTCGACGGAGTCACCTAGTGCAG” to “ATGACGTGACATTGACGTGGCGCTTACGTGGCAATTCGACCGGAGTCACCTAGTGCAG”, the binding signal rises from 12500 fluorescence intensity (a.u.) to 25600 fluorescence intensity (a.u.).

First: GCTATATTAAACATTTGCTAATGACAAATTAATTAGCTTACGGAGTCACCTAGTGCAG
Second: TCCATTTTGGACCGCTGACGAGGACGATAGGAGCGTGAGTCGGAGTCACCTAGTGCAG
The binding signal of the first is higher: 14700 fluorescence intensity (a.u.) for the first, 4710 fluorescence intensity (a.u.) for the second.

First: AGCTTGTGTACCCAGGAGATCTACATACTTCGCTACGTCACGGAGTCACCTAGTGCAG
Second: AGTATATCCTAAAGCGACACTTTACAGTCTCAAGGACATCCGGAGTCACCTAGTGCAG
The binding signal of the first is lower: 4570 fluorescence intensity (a.u.) for the first, 11200 fluorescence intensity (a.u.) for the second.

Going from “TGGAGGAAGTCAGTAGGATCCCACGTGTCATACTCACACCCGGAGTCACCTAGTGCAG” to “ACTCCGGTCCAGGAAAATTATTCCTATAGTAATGTAATAACGGAGTCACCTAGTGCAG”, the binding signal rises from 22200 fluorescence intensity (a.u.) to 42900 fluorescence intensity (a.u.).

Compared with “ATTTAACTGCATAGAAGTGTATAAGTAAAATAATTTATTCCGGAGTCACCTAGTGCAG”, “TATATAACCTAAAATGGAGGAAGTAGGAAATATGTAATTCCGGAGTCACCTAGTGCAG” is higher in binding signal: 4320 fluorescence intensity (a.u.) for the first, 4630 fluorescence intensity (a.u.) for the second.

Going from “GCCACACCCACACTGACACACATATACAAGCCAGAGAGATCGGAGTCACCTAGTGCAG” to “GAAAGGAAGAGGTGGAGGAAGTGAGACCCACTGACTTGTGCGGAGTCACCTAGTGCAG”, the binding signal rises from 3280 fluorescence intensity (a.u.) to 24500 fluorescence intensity (a.u.).

Going from “TCCACCACACGTGTCTATATCGCTTCCTTCCATTCCATCACGGAGTCACCTAGTGCAG” to “GACTTGTCCATGCATGCATGCATGACTTGTGTTCAGCCACCGGAGTCACCTAGTGCAG”, the binding signal falls from 7170 fluorescence intensity (a.u.) to 3700 fluorescence intensity (a.u.).

Compared with “TTGTTGGTGTTTCCTCGTCCGCGTCGTCGGTTGCATTCTCCGGAGTCACCTAGTGCAG”, “ACTTACACAGTAATTACACCTCACTTACACCCGCTTACACCGGAGTCACCTAGTGCAG” is higher in binding signal: 3190 fluorescence intensity (a.u.) for the first, 5410 fluorescence intensity (a.u.) for the second.

First: CGAAATAAGTAATTTACAGGGCTTTCTCTCTCTCGCTCACCGGAGTCACCTAGTGCAG
Second: GTAATTACAGCTCATGATTTTCTCTCTCTCTCTCTCTCTACGGAGTCACCTAGTGCAG
The binding signal of the first is higher: 64400 fluorescence intensity (a.u.) for the first, 19500 fluorescence intensity (a.u.) for the second.

First: TAAATAATTGCCATTGCCATGCTGCCACGTGTCATGGGACCGGAGTCACCTAGTGCAG
Second: CACATAAATAATAATAAAATGTGGGACCCACGTGGGCCCCCGGAGTCACCTAGTGCAG
The binding signal of the first is higher: 49900 fluorescence intensity (a.u.) for the first, 10400 fluorescence intensity (a.u.) for the second.

“ATGTTGACTGGACTAGCACGTGTACGCCACGTAGACCAAACGGAGTCACCTAGTGCAG” was tested, and the binding signal was 4790 fluorescence intensity (a.u.).
